These results are taken from PubChem BioAssay (NCATS).

Test [1] can be described thus: Cytotoxicity counterscreen for inhibitors of SARS-CoV-2 cell entry (AID 1645845). Also: nearly all actives have a fitted effect of over 50% in size. Particulars: cell viability (SARS-CoV-2 entry assay cells); series mostly up to 57.1 µM. In short, it runs like this: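 After a 15 min room-temperature ATPLite 1step step, luminescence reflected ATP remaining in HEK293-ACE2 cells exposed to compound for 1 h plus 48 h at 37 C, with percent activity set by cell and no-cell controls.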
In general terms: Counterscreens check selectivity or assay interference.

A short description of test [2]: Primary qHTS to identify inhibitors of SARS-CoV-2 cell entry (AID 1645846). Also: nearly all actives have a fitted effect of over 45% in size. Also: potency is read from the fitted curve at half-maximal effect. Particulars: SARS-CoV-2 pseudovirus cell entry assay, luminescence; activity change, negative = inhibition: at 57.1 µM (top of the series) unless noted; series mostly up to 57.1 µM. In short, it runs like this: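 HEK293-ACE2 (Expi293F, stable hACE2), 1500 cells/well, o/n 37C; cpd 23 nL pin, 1 h; MLV-PP w/ SARS-CoV-2-S (Wuhan-Hu-1, Δ19 C-term); 48 h 37C; Bright-Glo luminescence; normalized vs S-PP and bald PP.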
(In general: Quantitative high-throughput screening tests each substance at several concentrations.)

Test [3] concerns the target Nuclear receptor subfamily 1 group I member 3 (Homo sapiens) (UniProt Q14994). The test can be described thus: Primary qHTS for antagonist of constitutive androstane receptor (CAR) against the NCATS DSHEA and TCM libraries (AID 1794836; active = well fitted curve in the direction sought with a large enough effect; an effect the other way counts as inactive or inconclusive). Particulars: CAR reporter cell assay, antagonist mode, luciferase; series mostly up to 40 µM. In short, it runs like this:
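HepG2 cells stably carrying hCAR and a CYP2B6 luciferase reporter (2,500 cells/well) attached for 5 h, then received compounds with 48 uM CITCO for 24 h at 37C. ONE-Glo luminescence read antagonism; CellTiter-Fluor (405/540 nm) gave viability.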

The nature of test [4]: Primary qHTS for inhibitors of nuclear receptor binding SET domain protein 2 (NSD2) in an isogenic RCH-ACV NSD2 p.E1099K mutant (9B) (AID 1645876; active = well fitted curve in the direction sought with a large enough effect; an effect the other way counts as inactive or inconclusive; also: % is scaled to controls: 0 for no effect and ±100 for the full control effect; nearly all actives have a fitted effect of over 70% in size). Particulars: RCH-ACV NSD2 E1099K (9B) viability, CellTiter-Glo, 72 h; series mostly up to 44.9 µM.
Test [5] can be described thus: Primary qHTS for inhibitors of nuclear receptor binding SET domain protein 2 (NSD2) in an RCH-ACV wild type WT cells (2C) (AID 1645877; active = well fitted curve in the direction sought with a large enough effect; an effect the other way counts as inactive or inconclusive; also: potency is read from the fitted curve at half-maximal effect; nearly all actives have a fitted effect of over 70% in size). Particulars: RCH-ACV (leukaemia line) NSD2 WT (2C) viability, CellTiter-Glo, 72 h; series mostly up to 44.9 µM.
Test [6] in a line: NCATS anti-infectives library activity on HEK293 viability as a counter-qHTS vs the C. elegans viability qHTS (AID 1745854; active = well fitted curve in the direction sought with a large enough effect; an effect the other way counts as inactive or inconclusive; also: % is scaled to controls: 0 for no effect and ±100 for the full control effect). Particulars: HEK293 viability counter-screen; series mostly up to 41.8 µM. Put shortly:
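CellTiter-Glo luminescence, read on a CCD imager, scored viability of HEK293 cells after 24 hr compound exposure at 37C. Library tested in several concentrations, 1:5 steps, up to 41.7 uM; digitonin served as control.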

Test [7] is described as follows: VSVG counterscreen qHTS to identify inhibitors of SARS-CoV-2 cell entry (AID 1645847). Also: potency is read from the fitted curve at half-maximal effect; nearly all actives have a fitted effect of over 65% in size. Particulars: VSV-G pseudotyped particle entry, luciferase; series mostly up to 57.2 µM. In short, it runs like this: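 Expi293F/hACE2 cells, overnight plating; cpd 1 h, 37C/5% CO2; + VSV-G PP (MLV pseudotyping), 48 h; supernatant removed, Bright-Glo luciferase read. Norm: VSV-G PP and bald PP wells.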

In test [8] the target is Rap guanine nucleotide exchange factor 3 (Homo sapiens) (UniProt O95398). The test can be described thus: Confirmatory qHTS for antagonist of cAMP-regulated guanine nucleotide exchange factor 3 (EPAC1) (AID 1645880; active = well fitted curve in the direction sought with a large enough effect; an effect the other way counts as inactive or inconclusive;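 also: plate controls were DMSO only for no effect and full effect of the ATA control for full effect; nearly all actives have a fitted effect of over 55% in size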). Particulars: EPAC1 Rap1B-BODIPY-GDP exchange, fluorescence; series mostly up to 115 µM. In short, it runs like this: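 Released BODIPY-GDP fluoresces less than Rap1-bound BODIPY-GDP; the signal is followed at 480/540 nm at 5-min intervals over 30 min, after 5 min at room temperature. Reactions contain 100 nM EPAC1, 250 nM RAP1B-BODIPY-GDP and 50 uM GDP; results are normalized to ATA and DMSO.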

For test [9] the target is unchanged. The test can be described thus: Confirmatory qHTS for agonist of cAMP-regulated guanine nucleotide exchange factor 3 (EPAC1) (AID 1645881; active = well fitted curve in the direction sought with a large enough effect; an effect the other way counts as inactive or inconclusive;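 also: EPAC1 catalysed release of BODIPY-GDP from Rap1B seen as fluorescence loss; nearly all actives have a fitted effect of over 75% in size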). Particulars: EPAC1 Rap1B BODIPY-GDP exchange fluorescence, 100% = cAMP control response; series mostly up to 154 µM.
For test [10], the target named is Rap guanine nucleotide exchange factor 4 (Homo sapiens) (UniProt Q8WZA2). Nature of the test: Confirmatory qHTS for agonist of cAMP-regulated guanine nucleotide exchange factor 4 (EPAC2) (AID 1645884; active = well fitted curve in the direction sought with a large enough effect; an effect the other way counts as inactive or inconclusive; also: % is scaled to controls: 0 for no effect and ±100 for the full control effect; nearly all actives have a fitted effect of over 65% in size). Particulars: EPAC2 GEF activity, Rap1B-BODIPY-GDP fluorescence, percent relative to cAMP agonist control; series mostly up to 154 µM.
For test [11] the target is unchanged. Nature of the test: Confirmatory qHTS for antagonist of cAMP-regulated guanine nucleotide exchange factor 4 (EPAC2) (AID 1645885; active = well fitted curve in the direction sought with a large enough effect; an effect the other way counts as inactive or inconclusive; also: potency is read from the fitted curve at half-maximal effect; nearly all actives have a fitted effect of over 25% in size). Particulars: EPAC2 Rap1B-BODIPY-GDP exchange fluorescence, biochemical; series mostly up to 114 µM.

Each structure is given as a SMILES string. “And” between values parts separate entries of the source, which are not always exact repeats. Equal entries are not always repeated. Records with an inconclusive call do not appear. The source made the active and inactive calls. Unless noted, calls follow the shape of the full dose curve.

Chain of Nuclear receptor subfamily 1 group I member 3 (Homo sapiens) (Q14994 whole entry, looked up): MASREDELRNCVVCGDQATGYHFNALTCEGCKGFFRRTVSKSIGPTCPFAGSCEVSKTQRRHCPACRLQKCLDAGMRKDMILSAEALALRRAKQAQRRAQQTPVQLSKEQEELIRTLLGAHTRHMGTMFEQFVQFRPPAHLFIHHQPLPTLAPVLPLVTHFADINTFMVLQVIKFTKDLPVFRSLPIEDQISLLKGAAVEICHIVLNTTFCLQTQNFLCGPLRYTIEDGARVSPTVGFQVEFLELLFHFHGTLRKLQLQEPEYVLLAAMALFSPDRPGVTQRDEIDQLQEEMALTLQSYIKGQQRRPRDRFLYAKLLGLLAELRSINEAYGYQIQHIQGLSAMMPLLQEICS
Chain of Rap guanine nucleotide exchange factor 4 (Homo sapiens) (Q8WZA2 whole entry, looked up): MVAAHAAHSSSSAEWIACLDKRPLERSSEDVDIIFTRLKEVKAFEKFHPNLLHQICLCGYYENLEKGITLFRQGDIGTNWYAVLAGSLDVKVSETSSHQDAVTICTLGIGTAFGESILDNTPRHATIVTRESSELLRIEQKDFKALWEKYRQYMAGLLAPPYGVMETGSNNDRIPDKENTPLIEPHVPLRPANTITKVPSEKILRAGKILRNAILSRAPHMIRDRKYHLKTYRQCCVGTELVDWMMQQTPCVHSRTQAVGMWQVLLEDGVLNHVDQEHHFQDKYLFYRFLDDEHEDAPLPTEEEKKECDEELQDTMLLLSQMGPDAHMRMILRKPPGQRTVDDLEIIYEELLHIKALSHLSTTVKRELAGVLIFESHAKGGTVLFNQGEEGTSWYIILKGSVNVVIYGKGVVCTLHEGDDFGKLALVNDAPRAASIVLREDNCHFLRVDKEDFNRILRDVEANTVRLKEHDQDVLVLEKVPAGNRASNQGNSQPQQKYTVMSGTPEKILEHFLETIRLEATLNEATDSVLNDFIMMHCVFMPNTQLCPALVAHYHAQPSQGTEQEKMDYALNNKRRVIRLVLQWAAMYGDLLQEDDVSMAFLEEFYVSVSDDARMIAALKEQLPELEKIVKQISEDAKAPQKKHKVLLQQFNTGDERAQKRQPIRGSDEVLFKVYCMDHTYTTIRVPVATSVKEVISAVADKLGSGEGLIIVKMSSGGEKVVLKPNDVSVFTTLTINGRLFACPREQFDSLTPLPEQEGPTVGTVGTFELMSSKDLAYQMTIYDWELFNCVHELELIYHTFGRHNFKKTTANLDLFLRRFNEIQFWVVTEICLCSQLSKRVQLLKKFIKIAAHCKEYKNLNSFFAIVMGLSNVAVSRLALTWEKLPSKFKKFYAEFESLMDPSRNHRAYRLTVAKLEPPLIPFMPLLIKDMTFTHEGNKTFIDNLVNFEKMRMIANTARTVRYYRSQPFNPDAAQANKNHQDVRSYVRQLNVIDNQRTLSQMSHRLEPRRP
Chain of Rap guanine nucleotide exchange factor 3 (Homo sapiens) (O95398 whole entry, looked up): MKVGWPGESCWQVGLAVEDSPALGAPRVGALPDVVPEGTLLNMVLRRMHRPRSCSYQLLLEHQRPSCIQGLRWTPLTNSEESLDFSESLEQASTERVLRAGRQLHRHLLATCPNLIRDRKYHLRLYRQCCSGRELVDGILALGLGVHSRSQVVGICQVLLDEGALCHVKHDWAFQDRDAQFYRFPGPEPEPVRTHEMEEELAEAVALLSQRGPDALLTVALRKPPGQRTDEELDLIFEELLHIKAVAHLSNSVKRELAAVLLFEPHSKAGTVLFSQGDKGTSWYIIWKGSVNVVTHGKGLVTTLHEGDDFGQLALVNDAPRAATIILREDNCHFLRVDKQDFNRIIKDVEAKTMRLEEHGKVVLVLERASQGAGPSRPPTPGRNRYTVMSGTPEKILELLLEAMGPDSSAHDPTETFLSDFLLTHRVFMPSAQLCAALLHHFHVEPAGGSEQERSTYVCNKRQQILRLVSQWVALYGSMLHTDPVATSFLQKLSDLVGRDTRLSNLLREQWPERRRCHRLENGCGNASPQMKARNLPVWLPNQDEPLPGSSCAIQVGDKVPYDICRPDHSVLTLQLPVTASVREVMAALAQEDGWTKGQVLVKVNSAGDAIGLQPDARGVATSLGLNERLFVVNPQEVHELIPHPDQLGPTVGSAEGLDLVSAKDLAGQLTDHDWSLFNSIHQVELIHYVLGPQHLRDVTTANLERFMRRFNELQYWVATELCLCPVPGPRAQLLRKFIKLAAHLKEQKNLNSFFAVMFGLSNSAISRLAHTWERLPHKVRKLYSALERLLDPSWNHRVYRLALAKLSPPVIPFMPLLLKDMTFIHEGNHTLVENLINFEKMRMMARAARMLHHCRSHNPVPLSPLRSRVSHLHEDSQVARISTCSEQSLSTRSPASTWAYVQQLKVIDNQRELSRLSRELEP

Take `Cn1c(=O)c2c(ncn2C)n(C)c1=O`: in [1], the Potency entry was “inactive”. In test [2], the activity change, negative = inhibition was 0.143% and -10.1%. Moreover, in test [3], the outcome was inactive.

Take `Nc1nc2ncc(CNc3ccc(C(=O)N[C@@H](CCC(=O)O)C(=O)O)cc3)nc2c(=O)[nH]1`: the Potency result in test [1] and in test [2] was “inactive” throughout. The compound was called inactive in test [3].

Regarding `O=C1O[C@H]([C@@H](O)CO)C(O)=C1O`, the Potency result in [1] and in test [2] was “inactive” throughout. Moreover, the call in [3] was inactive.

As to `CC[C@H]1CN2CCc3cc(OC)c(OC)cc3[C@@H]2C[C@@H]1C[C@H]1NCCc2cc(OC)c(OC)cc21`, the Potency in [2] is 1.26 µM (active).

Regarding `COc1ccc2c(c1)C(=O)N(CCc1ccc(S(=O)(=O)NC(=O)NC3CCCCC3)cc1)C(=O)C2(C)C`, the Potency entry in test [2] was “inactive”.

With `CCOC(=O)C1(c2ccccc2)CCN(CCc2ccc(N)cc2)CC1`, the Potency entry in test [1] and in test [4] was “inactive” in each case.

Regarding `CC[C@H]1C[C@H]2[C@@H]3CCC4=CC(=O)CC[C@@H]4[C@H]3CC[C@]2(C)[C@H]1O`, the Potency result in test [2] was “inactive”.

For `c1ccc(CN(CC2=NCCN2)c2ccccc2)cc1`, in [2], the Potency entry is “inactive”.

Regarding `CC(C)(C)C(=O)C(Oc1ccc(Cl)cc1)n1ccnc1` (centres undefined), the Potency in test [2] was 20 µM (active).

`CCCCCCCCCCCCCCCCCCNC(=O)OC1CCN(C(=O)OC[C@H](COC(=O)N(Cc2cccc[n+]2CC)C(=O)c2ccccc2OC)OC)CC1`: in test [2], the Potency was 10 µM (active).

In the case of `Cc1cc(C2CCCCC2)n(O)c(=O)c1`, in test [2], the Potency was 17.8 µM (active).

Consider `O=c1c(-c2ccccc2)c1-c1ccccc1`, for which, in test [2], the Potency was 31.6 µM (active).

In the case of `CC(C)COCC(CN(Cc1ccccc1)c1ccccc1)N1CCCC1` (centres undefined), in test [2], the Potency is 14.1 µM (active).

Take `CCn1cc(C(=O)O)c(=O)c2cc(F)c(N3CCN(C)CC3)cc21`: in [2], the Potency entry was “inactive”.

In the case of `C[N+](C)(C)CCCCCCCCCC[N+](C)(C)C`, the activity change, negative = inhibition in [2] is -5.17%.

On to `C[C@@H]1CC[C@H]2[C@@H](C)C(=O)O[C@@H]3O[C@@]4(C)CC[C@@H]1[C@]32OO4`, for which, in [1], the Potency entry was “inactive”. Further, the activity change, negative = inhibition in [2] was -32%. In addition, the Potency in test [5] is 5.25 µM (active). Also, the call in test [6] was inactive.

For `OCC(CO)N[C@H]1C[C@](O)(CO)[C@@H](O)[C@H](O)[C@H]1O`, the Potency entry in test [2] is “inactive”.

With `CC(C(O)c1ccccc1)N(C)CCOC(c1ccccc1)c1ccccc1` (centres undefined), the Potency entry in [1] is “inactive”. Moreover, in test [7], the Potency is 21.5 µM (active).

On to `O=C(NOCC1CC1)c1ccc(F)c(F)c1Nc1ccc(I)cc1Cl`, for which, in [2], the Potency was 31.6 µM (active).

`Cn1c(=O)c2c(ncn2CC2OCCO2)n(C)c1=O`: the activity change, negative = inhibition in test [2] is -5.86%.

As to `O=C(O)c1ccc(OCCCOc2ccc(C(=O)O)cc2)cc1`, the activity change, negative = inhibition in test [2] was -2.21%.

With `O=C(Oc1cccc2cccnc12)c1ccccc1`, the Potency in test [2] is 8.91 µM (active).

For `COc1ccc(CN2CCNCC2)c(OC)c1OC`, the Potency result in test [1], in [2] and in test [4] was “inactive” throughout.

Turning to `C[C@H]1C[C@H]2[C@@H]3CCC4=CC(=O)C=C[C@]4(C)[C@@]3(Cl)[C@@H](O)C[C@]2(C)[C@@]1(O)C(=O)CO`, the Potency result in [2] is “inactive”.

Consider `Clc1ccc(C(Cn2ccnc2)OCc2c(Cl)cccc2Cl)c(Cl)c1` (centres undefined), for which, in [2], the Potency was 31.6 µM (active).

In the case of `O=C(NCC1CN(c2ccc(N3CCOCC3=O)cc2)C(=O)O1)c1ccc(Cl)s1` (centres undefined), the Potency result in test [1] is “inactive”. The activity change, negative = inhibition in [2] was -26.5% and -55.1%. Further, the Potency in test [7] was 1.71 µM (active).

For the compound `CC1=C(CC(=O)O)c2cc(F)ccc2/C1=C\c1ccc(S(C)=O)cc1` (centres undefined), the Potency result in [2] is “inactive”.

Turning to `C[C@]12C=CC(=O)C=C1CC[C@H]1[C@@H]3C[C@@H](O)[C@](O)(C(=O)CO)[C@@]3(C)C[C@H](O)[C@@]12F`, the activity change, negative = inhibition in test [2] is 4.58%.

For the compound `Clc1ccc(CO/N=C(\Cn2ccnc2)c2ccc(Cl)cc2Cl)c(Cl)c1`, the call in [8], in [9] and in test [10] was inactive.

For the compound `Clc1ccc(CSC(Cn2ccnc2)c2ccc(Cl)cc2Cl)cc1` (centres undefined), the call in test [9] and in test [10] was inactive. Besides, in [11], the Potency was 22.1 µM (active).
